High-throughput results deposited in PubChem by National Center for Advancing Translational Sciences (NCATS).
Pf growth 48h: Primary qHTS for delayed death inhibitors of the malarial parasite plastid, 48 hour incubation. P. falciparum luciferase growth in erythrocytes, 48 h. Potency, µM (series often up to 28.7 µM), without a hit: top-dose activity change, negative = inhibition, most hits filed as inhibitors. 5.9% of 310,000 active. AID 504832, 2011; note: potency is the fitted concentration of half-maximal effect; % is set by controls: 0 for no effect and ±100 for the full control effect
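Read-out is firefly luciferase luminescence from an integrated reporter in P. falciparum, so falling signal marks reduced parasite growth. Infected erythrocytes were at 2% hematocrit and 0.1% parasitemia (final) in Albumax-supplemented RPMI 1640.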
FBPA Giardia inh: qHTS Assay for Inhibitors of Fructose-1,6-bisphosphate Aldolase from Giardia Lamblia | Potency, µM (top dose mostly 59.6 µM), for inactives: at the highest dose activity, negative = inhibition, hits mostly inhibitors | purified Giardia FBPA | A8B2U2 | 0.71% of 290,000 active; note: potency is the fitted concentration of half-maximal effect; % is set by controls: 0 for no effect and ±100 for the full control effect; nearly all actives have a fitted effect of over 55% in size
Target sequence (A8B2U2 whole entry, looked up): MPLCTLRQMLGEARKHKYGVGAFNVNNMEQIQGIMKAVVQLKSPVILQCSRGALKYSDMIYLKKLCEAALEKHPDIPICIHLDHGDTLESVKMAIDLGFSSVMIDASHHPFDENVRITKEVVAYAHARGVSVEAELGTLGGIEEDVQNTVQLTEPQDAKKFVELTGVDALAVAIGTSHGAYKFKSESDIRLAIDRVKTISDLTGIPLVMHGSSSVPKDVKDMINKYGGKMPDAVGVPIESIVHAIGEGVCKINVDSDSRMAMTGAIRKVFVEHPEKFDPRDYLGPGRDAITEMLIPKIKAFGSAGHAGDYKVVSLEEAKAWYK
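40 nM FBPA preincubated 10 min at RT with compound (up to 57.5 uM final), then substrate plus GAPDH/TPI/NAD/arsenate coupling and diaphorase/resazurin added. Fluorescence read after 20 min at RT, 525/598 nm.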
Pf growth 96h: Primary qHTS for delayed death inhibitors of the malarial parasite plastid, 96 hour incubation. Potency, µM (titrated, usually from 28.7 µM), inactives show at the top dose activity change, negative = inhibition, usual class: inhibitors. 6.9% of 320,000 active. P. falciparum luciferase reporter growth, 96 h; note: potency is the fitted concentration of half-maximal effect; % is set by controls: 0 for no effect and ±100 for the full control effect
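Two parasite generations (96 h, 37 C, 5% CO2) of compound exposure in infected erythrocytes (0.05% parasitemia, 2% hematocrit). Luciferase-reporter P. falciparum; decreased luminescence indicates inhibited growth, aimed at apicoplast-acting delayed death.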
NS1 inh: qHTS Assay for Inhibitors of Influenza NS1 Protein Function; Potency, µM (top dose mostly 46.1 µM), for inactives: at the top dose activity, positive = more growth; 0.4% of 270,000 active; calls by dose curve; note: potency is the fitted concentration of half-maximal effect; actives are rising curves; nearly all actives have a fitted effect of over 50% in size
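Read-out: OD600 growth recovery of NS1-expressing budding yeast. Cells grown overnight at 30C in -URA glucose medium, washed, resuspended and diluted 1:100 in 2% galactose assay medium, pH 6.0. Same strain lacking NS1 served as positive control.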
Cycloheximide cs: Cycloheximide Counterscreen for Small Molecule Inhibitors of Shiga Toxin | max response, % | cell reporter, cycloheximide protein synthesis inhibition counterscreen | AID 2314, 2010 | 12% of 300,000 active; in the data active = max response mostly above about 13%, no sharp cut-off; inactive = mostly below about 14%; note: read at 38.3 µM for the half of the compounds with a filed dose; 0% is about no effect
Shiga inhibitor: A qHTS for Small Molecule Inhibitors of Shiga Toxin; Vero cells, Shiga toxin protein synthesis inhibition reporter; inhibition, % at 38.7 µM; 9.2% of 290,000 active; AID 2315, 2010; in the data active = inhibition mostly above about 28%, no sharp cut-off; inactive = mostly below about 43%; note: 0% is about no effect
The depositor's hits bear a star; ? = inconclusive; . = no result given; [ ] = another dose, or the depositor's remark. In the library only some 21% were active in any assay of this set; here they are far more common. Unless noted, calls come from the whole dose curve; as a rule, active = well fitted curve in the direction sought with a large enough effect; inconclusive = small, poorly fitted or top-dose-only effect, or another doubt; inactive = no such curve, though single readings can be large; an effect the other way counts as inactive or inconclusive.

SMILES	Pf growth 48h	FBPA Giardia inh	Pf growth 96h	NS1 inh	Cycloheximide cs	Shiga inhibitor
Cc1ccc(Cc2nc(-c3cccnc3)no2)cc1	41.1%	3.6%	-24.6%	-11.3%	33.9*	111.4*
Cc1cccc(N(CC(=O)NCc2ccc3c(c2)OCO3)C(=O)CCC(=O)Nc2ccccn2)c1	13.1µM*	3.9%	160.6%	-19.6%	-2.7	0.3
CC(C)C[C@@]12C(=O)N(c3cccc(Br)c3)C(=O)N1[C@H](c1ccc(F)cc1)[C@@H]1C(=O)N(C3CCCCC3)C(=O)[C@@H]12	1.85µM*	.	?	.	.	.
COc1ccc(S(=O)(=O)CC(=O)c2cc3cc(Br)ccc3oc2=O)cc1	8.4%	.	-35.5%	-2.5%	-2.6	5.2
C#CCCCCCCCCCCCC(O)CC(O)COC(C)=O (centres undefined)	.	5.2%	.	.	.	.
COc1ccc(C)cc1S(=O)(=O)Nc1cccc(-c2ccc(N3CCCCCC3)nn2)c1	-4.7%	.	?	8.5%	20.1*	26.7
Cc1cc(C)c(S(=O)(=O)Nc2cc(C)on2)c(C)c1	0.3%	-7.8%	0.0%	-40.3%	-1.1	-7.1
CCCNC(=O)Cn1c(=O)/c(=C\c2ccc(-c3ccc([N+](=O)[O-])cc3)o2)s/c1=C\C(=O)C(C)(C)C	9.28µM*	-0.1%	?	28.2%	-0.9	2.1
O=C(CC(=O)c1ccccc1O)c1ccc(F)cc1	.	-27.9%	?	-244.1%	48.9*	70.2*
NNC(=O)c1c(O)c2cccc3c2n(c1=O)CCC3	0.0%	1.5%	2.1%	8.4%	-1.0	-6.5
Cc1ccc(OCc2csc(N)n2)cc1	425.4%	-2.0%	176.0%	.	34.6*	83.3*
NC(=O)c1ccccc1OCC(=O)Nc1ccc2c(c1)OCCO2	108.2%	.	70.6%	.	.	.
COc1cccc(-c2nc(-c3ccccc3)no2)c1	270.7%	2.3%	?	-63.3%	36.7*	63.0*
CCN(CC(=O)Nc1c(F)cccc1F)C(=O)c1ccc(S(=O)(=O)NCc2ccco2)cc1	14.5%	.	34.2%	.	.	.
O=C(O)c1ccc(OCC(O)Cn2cnc3ccccc32)cc1 (centres undefined)	-0.5%	?	5.9%	1.1%	-2.0	-1.0
O=C(CN(Cc1ccc2c(c1)OCO2)C(=O)CNS(=O)(=O)c1ccccc1)NCc1ccco1	20.1%	1.2%	2.33µM*	-2.0%	-0.8	-6.7
CCN(CC)C(=O)c1cn(CCC#N)nc1-c1ccc2ccccc2c1	173.0%	-1.4%	?	6.6%	0.8	-6.4
Cc1ccc(OCCC(=O)OCC(=O)NCCc2ccc(Cl)cc2)cc1	?	.	-1.1%	.	.	.
COc1cccc(Cn2c(=O)c(CCc3ccccc3)nc3cnc(N4CCOCC4)nc32)c1	.	7.3%	.	.	.	.
Cc1ccc(C)c(NS(=O)(=O)c2c(C)nc3sccn3c2=O)c1	-5.7%	4.2%	?	5.6%	4.3	-0.8
CSCCC(NC(=O)COc1ccccc1)C(=O)N1CCN(C(C)=O)CC1 (centres undefined)	7.8%	.	22.5%	1.6%	-1.8	-3.6
c1ccc(COc2ccc(OCCN3CCCC3)cc2)cc1	76.3%	-9.5%	-20.1%	3.1%	50.2*	69.2*
N/C(=N\OC(=O)c1ccc(Cl)cc1)c1ccccn1	-57.9%	0.9%	-138.1%	-160.6%	7.2	32.6
COc1ccc(OC)c(NC(=O)c2cc(S(=O)(=O)N3CCCC3)cn2C)c1	-14.9%	-9.7%	37.6%	7.9%	1.1	7.7
Cc1cccc(NC(=O)CN(C)S(=O)(=O)c2ccc(Cl)cc2)n1	-3.2%	-1.3%	30.2%	-3.9%	-1.6	13.0
SMILES	Pf growth 48h	FBPA Giardia inh	Pf growth 96h	NS1 inh	Cycloheximide cs	Shiga inhibitor
Cc1c(Cn2ccnc2)c2ccccc2n1CCC(=O)O	-10.9%	.	?	.	.	.
CC(C)n1cnc2cc(NCc3ccccc3O)ccc21	33.2%	-1.7%	28.3%	-1.3%	51.7*	86.2*
O=C(NCc1nc2ncc(Br)cc2[nH]1)c1ccccc1	32.5%	-8.8%	42.4%	-5.3%	15.4*	47.8
COc1ccccc1C(=O)COC(=O)COc1cccc2c1OC(C)(C)C2	116.3%	.	?	-71.5%	52.2*	84.8*
CC1CN(C(=O)c2cccc(C(=O)N3CC(C)OC(C)C3)c2)CC(C)O1 (centres undefined)	12.7%	3.4%	14.7µM*	-3.4%	-2.9	-13.0
COc1ccc(/C=N/NC(=O)c2ccc[nH]2)cc1	0.5%[0.00184 µM]	4.7%	135.2%	1.3%	29.3*	77.1*
COc1ccc(CCNC(=O)c2cc(C(=O)c3cc(C)ccc3O)cn(CCc3ccc(OC)cc3)c2=O)cc1	6.57µM*	-1.1%	3.29µM*	?	-0.4	12.9
COc1ccc(OC)c(S(=O)(=O)CC(O)CS(=O)(=O)c2ccccc2)c1 (centres undefined)	-2.3%	.	35.9%	-1.8%	-1.0	-5.4
O=Cc1ccc(Oc2cc(-c3ccccc3)nc(-c3ccccc3)n2)cc1	23.0%	1.2%	13.1µM*	3.7%	-1.1	-6.9
C=C(C)C(=O)Nc1nnc(-c2ccccc2C)s1	-23.6%	-0.2%	-8.7%	9.4%	33.6*	24.3
O=C(NCc1ccncc1)C(=O)Nc1nccs1	13.4%	?	18.0%	-0.7%	0.7	15.6
Cc1cc(N2CCN(C)CC2)ccc1NC(=O)c1c2c(nc3ccccc13)CCN(Cc1ccccc1)C2	?	1.9%	?	8.4%	-12.1	-26.9
O=[N+]([O-])c1c(Nc2ccccc2O)cc(Cl)c2nonc12	11.7µM*	-6.8%	1.8%	-58.1%	-10.0	1.2
O=C1/C(=C\c2cccs2)CCC/C1=C/c1cccs1	134.4%	.	182.5%	.	.	.
O=C(Nc1nc2ccccc2s1)c1cccc(S(=O)(=O)N2CCc3ccccc32)c1	?	-3.2%	?	12.5%	14.1*	21.3
CCCNC(=O)c1ccccc1N1CCN(CCCCN2C(=O)C3CCCCN3C2=O)CC1 (centres undefined)	-8.8%	4.0%	10.4µM*	13.8%	-2.2	.
O=C(c1ccc(Cl)cc1[N+](=O)[O-])N1CCOCC1	-10.5%	3.0%	5.6%	.	5.1	-2.6
S=C(NCCc1ccccn1)Nc1ccccc1	14.2%	4.1%	54.2%	.	22.1*	34.1*
C=CCN1C(=O)c2ccccc2NC1c1cc(Br)cs1 (centres undefined)	10.4µM*	-3.0%	?	4.2%	-4.2	-7.6
CCN(CC)P(=O)(Nc1cccc(C(F)(F)F)c1)c1ccc(N(C)C)cc1NC(=O)c1ccco1 (centres undefined)	2.08µM*	-17.9%	1.85µM*	24.1%	4.4	11.9
Cc1cc(C(=O)N/N=C/c2cc(Cl)cc([N+](=O)[O-])c2O)n[nH]1	63.1%	26.0%	11.9%	-45.9%	-0.7	-4.1
